Test results from PubChem BioAssay (NCATS).
Results filed as inconclusive are left out. Active and inactive are the calls of the source. The call rests on the fitted dose curve; in most records, active means well fitted inhibition curve with a large enough effect; inconclusive means small, poorly fitted or top-dose-only effect; inactive means no such curve, though single readings can be large or run the other way.

assay: Primary qHTS for small molecule stabilizers of the endoplasmic reticulum resident proteome: Secreted ER Calcium Modulated Protein (SERCaMP) assay (AID 1508630); details: SH-SY5Y GLuc-SERCaMP (Gaussia luciferase released on ER calcium loss) secretion, thapsigargin, luminescence; series mostly up to 38.4 µM
From the text: Assay Provider: Brandon K. Harvey Ph.D.
National Institute on Drug Abuse, National Institutes of Health, Baltimore, MD
Endoplasmic reticulum (ER) dysregulation is associated with human pathologies including neurodegenerative, cardiovascular, muscular, and diabetic conditions. Maintenance of ER calcium is critical for functions of the ER and its depletion can lead to loss of ER resident proteins, in a process termed exodosis. Therapeutic compounds capable of attenuating the redistribution of ER proteins under pathological conditions may slow or stop disease progression. To identify such compounds, we performed a quantitative high-throughput screen (qHTS) using the SERCaMP assay, which monitors secretion of ER resident proteins triggered by calcium depletion.
SERCaMP was initially developed as a reporter of ER calcium homeostasis using a Gaussia luciferase with a modified signal peptide and carboxy-terminus (GLuc-SERCaMP), modifications that confer secretion of the reporter in response to ER calcium depletion (Henderson et al., 2014). The assay was used to screen 9,501 compounds, including a collection of drugs approved by the FDA (US), EMA (EU), NHI (Japan), and HC (Canada) regulatory agencies (Huang et al., 2011). Since the SERCaMP reporter reflects the exodosis phenomenon (Trychta et al., 2018a), compounds identified in the screen have the potential to prevent exodosis by different mechanisms such as stabilizing ER calcium or augmenting ERS retrieval.
1. Henderson, M.J., Wires, E.S., Trychta, K.A., Richie, C.T., and Harvey, B.K. (2014). SERCaMP: a carboxy-terminal protein modification that enables monitoring of ER calcium homeostasis. Mol Biol Cell 25, 2828-2839.
2. Huang, R., Southall, N., Wang, Y., Yasgar, A., Shinn, P., Jadhav, A., Nguyen, D.T., and Austin, C.P. (2011). The NCGC pharmaceutical collection: a comprehensive resource of clinically approved drugs enabling repurposing and chemical genomics. Sci Transl Med 3, 80ps16.
3. Trychta, K.A., Back, S., Henderson, M.J., and Harvey, B.K. (2018a). KDEL Receptors Are Differentially Regulated to Maintain the ER Proteome under Calcium Deficiency. Cell Rep 25, 1829-1840 e1826.
SEQUENCE No. (1, 2, 3, etc.); […] (e.g., Cells, Incubation, Reagent, etc.); VALUE and DESCRIPTION.
1; Reagent; 5 uL; 1000 SH-SY5Y cells per wells
3; Compound; 23 nL; Control inhibitor / compound library
5; Reagent; 100 nM; Thapsigargin
7; Reagent; 1 uL; 0.5x coelenterazine
8; Detection; Luminescence; ViewLux imaging system
NOTES (numbers refer to sequence above)
1; SH-SY5Y human neuroblastoma cells stably expressing GLuc-SERCaMP (SH-SY5Y-GLuc-ASARTDL) cells were seeded in 1,536 well white tissue culture treated plates (Corning, Cat# 7464) in DMEM-high glucose-sodium pyruvate (ThermoFisher Scientific, Cat #10569) supplemented with 10% bovine growth serum (Hyclone), 10 U/ml penicillin (Gibco), 10 ug/ml streptomycin (Gibco), and 20 mM HEPES.
2; Assay plates were incubated for 5 hour at 37C in a humidified incubator containing 5% CO2.
3; qHTS libraries (23 nl, final concentrations of 1.53 uM, 7.67 uM, 38.3 uM) or controls (neutral control: DMSO, positive control: dantrolene) were added using a Kalypsis pin-tool Robotic System equipped with 1536 pinheads.
4; Cells were then incubated for 16 hours at 37C, 5% CO2.
5; Thapsigargin was added at 100 nM to deplete ER calcium stores.
6; Cells were incubated for 4 hour (37 °C, 5% CO2)
7; Gaussia luciferase in the medium was measured by adding 1 ul of 0.5x coelenterazine (final concentration 0.07x) prepared in Gaussia Luciferase Glow Assay Buffer (Pierce), without addition of the Cell Lysis Buffer Reagent.
8; Luminescence was measured using a ViewLux […] CCD imaging system (Perkin Elmer) equipped with clear filters. […] The same controls were also used for the calculation of the Z' factor, a measure of assay quality control, as previously described (Zhang et al., 1999). […]

Row | SMILES | outcome
1 | O=C(Oc1ccccc1)N1CCC2(CC1)CCN(C(c1ccccc1)c1ccccc1)CC2 | inactive
2 | CC(C)CN1CC[C@@]2(CCCN(C(=O)Oc3ccccc3)C2)C1 | inactive
3 | CN1CC[C@@]2(CCCN(C(=O)c3ccncc3)C2)C1 | inactive
4 | CN1CCN(c2ncc3ncc(=O)n(C)c3n2)CC1 | inactive
5 | CCCN(C/C=C\I)[C@@H]1CCc2ccc(O)cc2C1 | inactive
6 | C[C@@H]1C[C@@H](O)[C@@]2(O)[C@]13CC(=O)OC[C@]2(C)[C@@](C)(O)C(=O)C3 | inactive
7 | CC(C)NC(=O)N1CCCC2(CCN(C(=O)Oc3ccccc3)CC2)C1 | inactive
8 | CC(n1cc(C[C@H](N)C(=O)O)c2ccccc21)n1cc(C[C@H](N)C(=O)O)c2ccccc21 | inactive
9 | COC(=O)N1CCC2(CCN(CC(C)C)CC2)CC1 | inactive
10 | COc1ccc(/C=C/C(=O)N2CC3C[C@@H](C2)Cn2c3cccc2=O)cc1OC | inactive
11 | O=C(Oc1ccccc1)N1CCC2(CCCN(Cc3nccs3)C2)CC1 | inactive
12 | COCC#CCN1CCCCC1c1cccnc1 (stereo not given) | inactive
13 | CCCC[N+]12C3CC(C(CC)[C@H]1O)[C@@H]1C(O)C4(C[C@@H]12)c1ccccc1N(C)C34 (stereo not given in full) | inactive
14 | CCOC(=O)c1ncc2[nH]c3ccc(OCc4ccccc4)cc3c2c1COC | inactive
15 | O=C(c1ccco1)N1CCC[C@@]2(CCN(Cc3ccncc3)C2)C1 | inactive
16 | O=C(c1ccco1)N1CCC2(CC1)CN(Cc1ccncc1)C2 | inactive
17 | O=C(Nc1cccc(F)c1)N1CC[C@@]2(CCCN(C(=O)Oc3ccccc3)C2)C1 | inactive
18 | C[C@]12CC[C@@H](O)C[C@H]1CC[C@@H]1[C@H]2CC[C@]2(C)C(=O)CC[C@@H]12 | inactive
19 | O=C(c1csnn1)N1CCC[C@@]2(CCN(Cc3ccncc3)C2)C1 | inactive
20 | O=C(Oc1ccccc1)N1CCC2(CCCN(Cc3ccccc3)C2)CC1 | inactive

Row | SMILES | outcome
21 | c1cnc(N2CCCC3(CCNCC3)C2)nc1 | inactive
22 | c1cnc(N2CC[C@@]3(CCCNC3)C2)nc1 | inactive
23 | c1csc(CN2CCC3(CCNCC3)CC2)n1 | inactive
24 | CN1CCC2=C[C@@H](O)[C@@H]3OC(=O)c4cc5c(cc4C3C21)OCO5 (stereo not given in full) | inactive
25 | CN1CCCC2(CCN(C(=O)c3ccncc3)CC2)C1 | inactive
26 | O=C(c1ccncc1)N1CCC2(CC1)CN(Cc1ccccc1)C2 | inactive
27 | N#Cc1ccc(CN2CC[C@@]3(CCCN(C(=O)Oc4ccccc4)C3)C2)cc1 | inactive
28 | c1csc(CN2CC3(CCNCC3)C2)n1 | inactive
29 | c1ccc(CN2CC[C@@]3(CCCNC3)C2)cc1 | inactive
30 | O=C(c1ccncc1)N1CCC[C@@]2(CCN(Cc3nccs3)C2)C1 | inactive
31 | CCCOC(=O)c1cc2c(cn1)[nH]c1ccccc12 | inactive
32 | O=C(CN1CCCCC1c1cccnc1)c1ccccc1 (stereo not given) | inactive
33 | CC(C)CN1CC2(CCN(C(=O)Oc3ccccc3)CC2)C1 | inactive
34 | O=C(Oc1ccccc1)N1CCC[C@@]2(CCN(C(c3ccccc3)c3ccccc3)C2)C1 | inactive
35 | O=C(Oc1ccccc1)N1CCC[C@@]2(CCN(Cc3cc(C(F)(F)F)cc(C(F)(F)F)c3)C2)C1 | inactive
36 | O=C(Nc1ccccc1)N1CC2(CCN(C(=O)Oc3ccccc3)CC2)C1 | inactive
37 | O=C(O)[C@@H]1Cc2[nH]cnc2C(c2cccnc2)N1 (stereo not given in full) | inactive
38 | CN1CCCC2(CCN(C(=O)c3ccco3)CC2)C1 | inactive
39 | O=C(Nc1ccccc1)N1CC[C@@]2(CCCN(C(=O)Oc3ccccc3)C2)C1 | inactive
40 | CC(C)CN1CCCC2(CCN(C(=O)Oc3ccccc3)CC2)C1 | inactive
